Bioassay records as filed in PubChem.
Rows were chosen to be rich in hits. Some 5.5% of all compounds tested hit in one or more screens of this group.
Mito fusion yeast = qHTS Assay for Small Molecule Inhibitors of Mitochondrial Division or Activators of Mitochondrial Fusion; S. cerevisiae fusion-defective mutant growth rescue, CellTiterGlo 48 h; Potency, µM (highest dose often 46.1 µM), actives largely listed as activators; 0.23% of 320,000 active; note: nearly all actives have a fitted effect of over 45% in size
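Yeast fusion mutant, YPEG (non-fermentable carbon), compound, 48 h at 37C non-permissive; CellTiterGlo added, 10 min RT, luminescence read. Rescued growth = division inhibition.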
RORgamma inh = qHTS for inhibitors of ROR gamma transcriptional activity; 5.4% of 310,000 active; Nuclear receptor ROR-gamma (Mus musculus), P51450; Drosophila S2 Gal4-RORgamma UAS-luciferase reporter, 20 h; Potency, µM (top dose mostly 53.6 µM), hits mostly inhibitors; note: nearly all actives have a fitted effect of over 60% in size
Target sequence (P51450 whole entry, looked up, the tested form may be a part): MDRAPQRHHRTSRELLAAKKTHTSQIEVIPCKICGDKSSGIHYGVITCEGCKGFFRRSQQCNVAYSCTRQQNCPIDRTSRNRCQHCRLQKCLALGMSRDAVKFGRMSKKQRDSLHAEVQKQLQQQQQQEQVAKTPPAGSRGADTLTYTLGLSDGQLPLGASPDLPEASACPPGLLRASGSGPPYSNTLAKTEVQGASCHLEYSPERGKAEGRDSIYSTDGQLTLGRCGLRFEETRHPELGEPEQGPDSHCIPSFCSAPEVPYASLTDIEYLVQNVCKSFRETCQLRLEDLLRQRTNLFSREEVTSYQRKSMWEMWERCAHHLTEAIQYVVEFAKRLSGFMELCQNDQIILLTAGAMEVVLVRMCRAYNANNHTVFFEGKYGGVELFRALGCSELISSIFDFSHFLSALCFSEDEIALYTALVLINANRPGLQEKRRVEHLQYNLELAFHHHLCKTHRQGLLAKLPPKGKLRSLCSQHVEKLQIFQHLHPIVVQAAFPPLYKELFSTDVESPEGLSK
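Read-out: Photinus luciferase luminescence; inhibitors lower reporter signal. Insect Schneider cells with Gal4-ROR gamma fusion under metallothionein promoter, UAS reporter; 700 uM final copper sulfate induction, 20 hr, ambient temperature.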
uPA surface inh = qHTS for Inhibitors of Cell Surface uPA Generation. 0.31% of 330,000 active. cell surface uPA generation assay, qHTS. AID 540303, 2011. Potency, µM (titrated, usually from 38.3 µM), usual class: inhibitors; active = well fitted inhibition curve with a large enough effect; inconclusive = small, poorly fitted or top-dose-only effect; inactive = no such curve, though single readings can be large or run the other way; tested in mouse RAW 264.7 cells; note: nearly all actives have a fitted effect of over 55% in size
VP16 counter = VP16 counterscreen qHTS for inhibitors of ROR gamma transcriptional activity | 3.5% of 310,000 active | Drosophila S2 Gal4-VP16 UAS-luciferase, luminescence, 20 h | Potency, µM (series often up to 53.6 µM), actives largely listed as inhibitors | AID 2546, 2010;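 note: Gal4-VP16 expression switched on by copper sulfate through the metallothionein promoter; nearly all actives have a fitted effect of over 50% in size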
Integrin act MD = qHTS for Activators of Integrin-Mediated Alleviation for Muscular Dystrophy; 0.064% of 350,000 active; alpha7betagal myoblasts, beta-gal FDG fluorescence, 48 h; Potency, µM (titrated, usually from 38.3 µM), actives largely listed as activators; note: nearly all actives have a fitted effect of over 60% in size
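alpha7betagal+/- myoblasts (passage 13, 250/well) treated 48 h at 37C with compounds at 1:260 dilution of DMSO stock. Lysed, then beta-galactosidase activity read as FDG fluorescence (ex 480/em 540) after 30 min, with pre-read for autofluorescence.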
BCR signal inh = qHTS Assay to Find Inhibitors of Chronic Active B-Cell Receptor Signaling. ABC-DLBCL IkBa-CBG/CBR reporter, luminescence ratio, 4 h. Potency, µM (highest dose often 46.1 µM), hits mostly inhibitors. 0.05% of 340,000 active; active = well fitted inhibition curve with a large enough effect in the signal ratio, with a control signal flat, not every such curve was filed as active; inconclusive = small, poorly fitted or top-dose-only effect, or effect the other way, or a change in a side signal; the % refers to the signal ratio
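Doxycycline induced both beetle luciferases in TMD8 lymphoma cells; IKK-driven degradation limits the IkappaBalpha-fused green signal, while red luminescence normalises for cell number and nonspecific effects. Compounds tested up to 46 uM, 4 hrs.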
Large screens that a line does not name were inactive; ! = not active in a repeat. Unless noted, calls come from the whole dose curve; as a rule, active = well fitted curve in the direction sought with a large enough effect; inconclusive = small, poorly fitted or top-dose-only effect, or another doubt; inactive = no such curve, though single readings can be large; an effect the other way counts as inactive or inconclusive.

O=C(O)CCCCCN1C(=O)/C(=C\c2ccc(-c3ccc(Cl)cc3)o2)SC1=S	Mito fusion yeast inconclusive, BCR signal inh inconclusive
O=C(CNC(=O)c1cccc(-n2cnnn2)c1)Nc1ccc(F)c(F)c1	none (no result: RORgamma inh, VP16 counter)
COc1cc(C)ccc1OCCCOc1ccccc1Br	RORgamma inh 13µM
COC(=O)c1ccc(C)c(NC(=O)CCn2[nH]c(=O)ccc2=O)c1	none (no result: Mito fusion yeast, RORgamma inh, VP16 counter)
COC(=O)C1=C(C)N(Cc2ccccc2)C(=NCc2ccccc2)N[C@H]1c1cccc(F)c1	RORgamma inh inconclusive, uPA surface inh inconclusive, BCR signal inh inconclusive
Cc1nc(NC(=O)c2cnccn2)ccc1Br	BCR signal inh 1µM
COc1ccc(C2=Nn3c(nnc3-c3cc(OC)ccc3OC)SC2)cc1	none (no result: Mito fusion yeast, uPA surface inh, Integrin act MD, BCR signal inh)
CSc1cccc(NC(=O)CCc2ccccc2)c1	BCR signal inh inconclusive
O=C(NCCc1ccccc1)c1ccc(NC(=O)C2CCCC2)cc1	none (no result: Mito fusion yeast, RORgamma inh, VP16 counter, BCR signal inh)
c1ccc2cc(CSCc3nc4ccccc4[nH]3)ccc2c1	Mito fusion yeast inconclusive, RORgamma inh inconclusive, VP16 counter 11µM
CC(=O)Nc1ccc(S(=O)(=O)N(C)CC(=O)OCC(=O)Nc2cc(C)on2)cc1	uPA surface inh inconclusive, Integrin act MD inconclusive (no result: RORgamma inh, VP16 counter)
O=C(NN1C(=O)c2cc(Br)ccc2NC1c1cc(Br)cc(Br)c1O)c1ccncc1 (stereo not given)	RORgamma inh 5µM, VP16 counter 7.9µM, BCR signal inh inconclusive
CCN1CCN(CC(=O)N2CCCC(C(=O)c3ccc(Oc4ccccc4)cc3)C2)CC1 (stereo not given)	RORgamma inh 7.9µM, uPA surface inh inconclusive, VP16 counter inconclusive
CCc1cccc(NC(=S)N2CCC(c3ccccc3)C2)c1 (stereo not given)	RORgamma inh 7.1µM, VP16 counter 10µM
Cc1ccc(OCC(=O)NNC(=S)NC(=O)c2cccs2)c(C)c1	RORgamma inh 10µM, VP16 counter 11.2µM
C=CC[C@](C)(O)c1ccccc1	none (no result: Mito fusion yeast, uPA surface inh, Integrin act MD, BCR signal inh)
CC1(C)CCC[C@@]2(C)C1CC[C@@](C)(O)[C@@H]2CC[C@@](C)(O)C1CO1 (stereo not given in full)	none (no result: Mito fusion yeast, uPA surface inh, Integrin act MD, BCR signal inh)
O=S1(=O)C2CC3C=CC2(CN1Cc1cccc(F)c1)O3 (stereo not given)	none (no result: Mito fusion yeast, uPA surface inh, Integrin act MD, BCR signal inh)
CN(C)C(=O)Nc1ccc(Oc2ccc(Cl)cc2)cc1	VP16 counter inconclusive (no result: Mito fusion yeast, uPA surface inh, Integrin act MD, BCR signal inh)
Nc1ccc(-c2nc3ccc(N)cc3s2)cc1	RORgamma inh inconclusive, VP16 counter 7.94µM, BCR signal inh inconclusive
Cc1ccc(S(=O)(=O)Nc2cccc3ncccc23)cc1	none
COc1ccc(S(=O)(=O)N2CCCCC2)cc1NCC(=O)Nc1ccc(C)cc1	VP16 counter 3.5µM
NCCCCCN	none (no result: Mito fusion yeast, uPA surface inh, Integrin act MD, BCR signal inh)
CN1/C(=C/C(=O)COC(=O)C2COc3ccccc3O2)C(C)(C)c2ccccc21 (stereo not given)	none (no result: Mito fusion yeast, RORgamma inh, VP16 counter, BCR signal inh)
CC(Oc1ccc(Br)cc1)c1nc2c3ccccc3nc(=S)n2[nH]1 (stereo not given)	RORgamma inh 0.28µM, VP16 counter 1.3µM, BCR signal inh inconclusive
COC(=O)c1c(C)oc2ccc(N(C(=O)Oc3ccccc3)S(=O)(=O)c3ccc(Cl)c([N+](=O)[O-])c3)cc12	none
O=C(COc1ccc(Cl)cc1Cl)NNC(=S)NC(=O)c1ccco1	RORgamma inh 11µM, VP16 counter inconclusive, BCR signal inh inconclusive
Cc1ccc2nc(N/N=C\c3ccc([N+](=O)[O-])o3)nc(-c3ccccc3)c2c1	RORgamma inh 10µM, BCR signal inh inconclusive
COc1ccc(S(=O)(=O)N2CCCCCC2)cc1NC(=O)CN(C)Cc1ccc2c(c1)OCO2	none (no result: RORgamma inh, VP16 counter)
CC(C)(C)OC(=O)N1CCN(c2ccc(NC(=O)c3ccco3)cc2)CC1	none
Cc1cccc(NC(=S)N2CCN(Cc3ccccc3)CC2)c1C	RORgamma inh 8.9µM, VP16 counter inconclusive
COc1ccccc1-c1coc2c(CN3CCCCC3C)c(O)ccc2c1=O (stereo not given)	none
Cc1ccc(N(C(=O)c2csnn2)C(C(=O)NC2CCCCC2)c2cccnc2)cc1C (stereo not given)	none
Cc1ccc(C(=O)/C=C2\NCC(C)NC2=O)cc1 (stereo not given)	RORgamma inh 8.9µM, VP16 counter 10µM, BCR signal inh inconclusive
Cc1noc(C)c1-c1ccc2ncnc(NCc3ccc(Br)cc3)c2c1	RORgamma inh 11µM, VP16 counter 11µM (no result: Mito fusion yeast, uPA surface inh, Integrin act MD, BCR signal inh)
CCCCCC(=O)NC(=S)Nc1cccc(C(C)=O)c1	RORgamma inh 2.82µM, VP16 counter inconclusive
COc1ccccc1C(=O)Nc1nc2cc3c(cc2s1)OCCO3	RORgamma inh inconclusive, uPA surface inh 2.8µM, VP16 counter inconclusive, BCR signal inh inconclusive
N#Cc1c(-c2ccc(Br)cc2)cc(-c2cccnc2)nc1N	none
Cc1nc(NCc2cccnc2)c2c3c(sc2n1)CC(C)CC3 (stereo not given)	RORgamma inh 0.71µM, VP16 counter 1.8µM, BCR signal inh inconclusive
CCN(CC)c1ccc(C(=C2C=CC(=[N+](CC)Cc3cccc(S(=O)(=O)[O-])c3)C=C2)c2ccc(N(CC)Cc3cccc(S(=O)(=O)O)c3)cc2)cc1	VP16 counter 11µM (no result: Mito fusion yeast, uPA surface inh, Integrin act MD, BCR signal inh)
O=C(COc1ccc2c(c1)oc(=O)c1ccccc12)NC(Cc1ccc(Cl)cc1)C(=O)O (stereo not given)	none
CCN(CC)CCn1c(C)nc2ccccc21	none
CC1=CC(C)(C)n2c(O)c(N=NC(N)=S)c3c(C)ccc1c32	RORgamma inh 4.47µM, VP16 counter 2.51µM, BCR signal inh inconclusive
Cn1ccc(CC(=O)N2CCC(N3CCC(C(=O)N4CCCC4)CC3)CC2)c1	none
COc1cccc(NC(=O)Nc2ccc3c(c2)CCC3)c1	Integrin act MD inconclusive, BCR signal inh inconclusive
O=c1c(-c2ccc(F)cc2)nc2cnc(Nc3ccccc3)nc2n1C[C@H]1CCCO1	none (no result: Mito fusion yeast, uPA surface inh, Integrin act MD, BCR signal inh)
Clc1cccc(/C=N/Nc2nnc(Cl)c3ccccc23)c1	RORgamma inh 3.2µM, VP16 counter inconclusive, BCR signal inh inconclusive
CCN1CCCc2cc(CN(CCN3CCOCC3)C(=S)Nc3ccc(C)cc3)ccc21	RORgamma inh 3.5µM
